Screening results as filed in PubChem BioAssay.
Rows were chosen to be rich in hits. Some 2.5% of all compounds tested hit in one or more screens of this group.
H9c2 protect: myocardial damage modulation in H9c2 cells. H9c2 cardiomyocytes, H2O2 injury protection, ATPLite, 2 h. protection from H2O2 cell death, % at 20 µM. 0.63% of 360,000 active. AID 588492;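 active = compounds giving at least 50% protection of heart cells from peroxide-induced death in the single-dose screen, raw or plate-pattern-corrected value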;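 also: 0% = DMSO wells with peroxide and 100% = DMSO wells without peroxide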
SKN-1 block: C. elegans SKN-1 inhibition; C. elegans VP596 Pgst-4::GFP/RFP ratio, acrylamide-induced, 24 h; inhibition, % at 21.8 µM; 0.49% of 360,000 active; AID 624304;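 active = interference check ratio from 0.5 to 1.5 plus GFP to RFP signal ratio inhibition reaching or exceeding a fixed threshold, cut at about 30% in these data, passing the limit was not always enough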
CRFR2-BP antag: CRF-BP/CRF-R2 complex antagonism; HEK293 CRF-R2/CRF-BP, CRF-induced calcium fluorescence; inhibition, % at 11.8 µM; 0.59% of 350,000 active; AID 588475;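 active = inhibition of the ligand-induced calcium signal above about 50% at the single tested concentration, limit read from the data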
hiPSC survival: hiPSC single-cell survival enhancement; ATPlite luminescence; 100% = ROCK inhibitor wells, 0% = DMSO; survival enhancement, % at 20 µM; 0.044% of 360,000 active; AID 602274; in the data active = survival enhancement above about 18%;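 also: cells exposed to compounds for 16 hours before the ATP read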
CRFR2-BP ag: agonists of human CRF-binding protein/CRF-R2 receptor complex. HEK293 CRF-R2/CRF-BP, calcium dye fluorescence (FLIPR); percent of saturating CRF peptide response. activation, % at 13.2 µM. 0.46% of 350,000 active. AID 588473;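 active = activation of at least 50%, plus an integration ratio under a set limit after plate pattern correction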;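 also: plate controls were neutral control wells without compound for no effect and CRF at EC100 for full effect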
H9c2 TAG inh: reduces triacylglycerol accumulation in H9c2 cells; inhibition, % at 12.5 µM; AID 651582; 0.66% of 230,000 active; Nile Red lipid (TAG) fluorescence; cells loaded with 200 µM oleic acid;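 active = pattern-corrected inhibition of lipid staining of at least 50% with the nuclear-stain viability signal not falling by more than 50%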;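 also: 0% = DMSO wells and 100% = triacsin C control wells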
* marks the source's active call; other numbers are inactive results; . = not tested or not shown.

SMILES	H9c2 protect	SKN-1 block	CRFR2-BP antag	hiPSC survival	CRFR2-BP ag	H9c2 TAG inh
COc1ccc(NC(=O)c2cc3c(-c4ccc(OC)c(OC)c4)nn(C)c3s2)cc1OC	62*	-7	20	-2	-1	79*
COc1ccc(-c2ccc(/C=C3\C(=O)N(c4ccccc4)N=C3c3ccccc3)o2)c([N+](=O)[O-])c1	16	15	9	2	-1	6
O=C(/C=C/c1ccccc1)Nc1ccc(CN2CCOCC2)cc1	-9	65*	-4	0	-1	-6
COc1cccc(-c2nn3c(-c4ccccn4)nnc3s2)c1	57*	-12	5	-2	-1	.
CC12C(=O)N(c3nccs3)C(=O)C1(C)C1CCC2O1 (stereo not drawn)	5	-8	-13	1	1	13
COc1cc(OC)cc(C(=O)NCc2ccc3c(c2)cc(C)n3C)c1	13	55	-1	1	1	4
Cc1cccc(N=C2NC(=O)/C(=C/c3cccn3C)S2)c1C	-2	41*	-7	0	4	10
CCN(CC)c1ccc2cc(C(=O)c3cccs3)c(=O)oc2c1	-2	5	.	2	.	.
CC(=O)N1CCOc2ccc(S(=O)(=O)N3CCC(C(=O)NCc4ccc(C)cc4)CC3)cc21	-2	-3	53*	0	2	.
C[C@H]1CN([C@@H](C)CO)C(=O)c2cccc(NC(=O)Nc3ccc(C(F)(F)F)cc3)c2O[C@@H]1CN(C)Cc1ccc(Cl)c(Cl)c1	-24	-10	-3	2	0	56*
c1ccc(Cn2c[n+](Cc3ccccc3)c3ccccc32)cc1	-8	35*	-4	-1	-1	.
COc1ccc2[nH]cc(CCNC(=O)/C=C/[C@H]3O[C@@H](n4cc(C)c(=O)[nH]c4=O)C[C@@H]3O)c2c1	-1	3	.	0	.	.
CC(C)CCOc1ccc(C(=O)NCC(c2ccco2)N(C)C)cc1 (stereo not drawn)	-2	-38	-14	0	-1	.
N/C(=N\OC(=O)c1ccc(Cl)cc1Cl)c1ccccc1	-18	56*	-23	-4	-1	.
CCOc1ccc(/C=N/NC(=O)C(C)N(c2ccc(OC)cc2)S(C)(=O)=O)cc1OCC (stereo not drawn)	-1	7	55*	0	0	.
CCN(CC)c1ccc(-c2nn3c(-c4n[nH]c5c4CCC5)nnc3s2)cc1	-34	2	-55	-1	0	57*
CC(=NNC(=O)c1ccncc1)c1cccc(Cl)c1	4	11	18	0	-4	-11
COc1ccc(N=C2NC(=O)S/C2=C\c2ccc(N(C)C)cc2)cc1	-8	55	-155	0	98*	-43
Cc1cc(/C=C2\C(=N)N3N=C(c4ccco4)SC3=NC2=O)c(C)n1Cc1ccccc1	-3	-12	-31	0	45	-20
COc1cc(CNC(=O)c2cc(-c3cc(OC)ccc3Cl)n[nH]2)cc(OC)c1	0	6	.	5	.	11
O=C(Nc1ccc(C(=O)N2CCCC2)cc1)c1ccccc1Br	-1	-17	13	4	0	5
Oc1ccc(/C=N/Nc2nccnc2Cl)c(O)c1	52*	5	-35	0	-2	-50
CCN(c1ccc(NS(=O)(=O)c2cc(Cl)ccc2Cl)cc1)C(C)C	-12	4	55*	2	-4	.
CC(C)NC(=O)COC(=O)Cn1[nH]c(=O)c2ccccc2c1=O	80*	3	8	0	-1	-1
O=C1c2ccccc2C(=O)N1CCCCSc1nc2ccccc2c(=O)n1CCCN1CCOCC1	59*	5	-61	0	-1	-30
NC(=O)c1c(N)[nH]c(C(=O)c2ccccc2)c1-c1ccccc1Br	.	8	.	0	.	.
Nc1nn2c(-c3ccccc3)cc(=O)[nH]c2c1N=Nc1ccc(Br)cc1	31	4	73*	-1	-1	.
COc1ccc(-c2cc(C(=O)N3CCN(c4ccccc4)CC3)c3ccccc3n2)cc1OC	54*	1	-16	0	0	4
